# Potency and affinity values are given separately. Results filed as inconclusive are left out. Unmarked numbers belong to inactive results.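 The calls were made as follows: active = fitted half-maximal concentration for viability loss no higher than twice the top valid dose, in every repeat run; inconclusive = repeat runs disagree, flat partial loss, or poor curve fit; inactive = the rest.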
# Assay: IOSE-T80 viability loss, PAX8-independent line – cell-based, cherry-pick, selectivity assay for PAX8 inhibitor project, dose response (AID 687032);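 also: cells exposed to compound for 96 h before reading; 0% = neutral control wells and -100% = 2 µM mitoxantrone kill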
# Conditions: CellTiterGlo ATP luminescence, 96 h; series mostly up to 35 µM; activity change, negative = viability loss: at the top concentration
row,SMILES,"activity change, negative = viability loss [%]"
1,COc1ccc(NC(=O)C(Sc2nnc(-c3ccncc3)n2-c2ccccc2C)c2ccccc2)cc1Cl (configuration not stated),12.4
2,CC(C)c1ccc(/C=C(\c2nc3ccccc3[nH]2)S(=O)(=O)c2ccccc2)cc1,-2.61
3,Cn1nnnc1Sc1ncnc2scc(-c3cccc(C(F)(F)F)c3)c12,9.14
4,O=C(CC1SC(=Nc2cccc3ccccc23)N(Cc2ccccn2)C1=O)Nc1ccccc1Br (configuration not stated),9.36
5,CC(=O)c1cccc(-c2csc3ncnc(Sc4nnnn4C)c23)c1,10.6
6,CCCCn1nc(C(=O)Nc2cc(C(F)(F)F)ccc2N2CCOCC2)ccc1=O,3.41
7,C=CC[C@H](CC(=O)N(CCO)Cc1ccccc1)C(=O)N[C@@H](COC(=O)[C@H](CC=C)CC(=O)OC(C)(C)C)Cc1c[nH]c2ccccc12,13.4

# Reference: PubChem BioAssay
